Source: the supplement of paper PMC13380429

Test system: Vero E6 infected with SARS-CoV-2
Experiment: inhibition of SARS-CoV-2 cytopathic effect; higher = more antiviral protection, active = above 15
Settings: 48 h

Measured: inhibition of SARS-CoV-2 cytopathic effect

Nc1ncnc2c1ncn2[C@@H]1O[C@@H]2COP(=O)(O)O[C@H]2[C@H]1O [cyclic-AMP]
inactive: 1 nM 3.59% | 8.33 nM -0.53% | 100 nM -1.76% | 833.33 nM -5.14% | 10000 nM 0.34%

Nc1nc(O)c2[nH]nnc2n1 [azaguanine-8]
inactive: 1 nM 1.2% | 8.33 nM 2% | 100 nM 1.6% | 833.33 nM 1.36% | 10000 nM 6.36%

C[C@](N)(Cc1ccc(O)cc1)C(=O)O [metirosine]
inactive: 1 nM 2.52% | 8.33 nM 2.13% | 100 nM 7.36% | 833.33 nM 2.34% | 10000 nM 2.26%

CC[C@H](CC[C@@H](C)[C@H]1CC[C@H]2[C@@H]3CC=C4C[C@@H](O[C@@H]5O[C@H](CO)[C@@H](O)[C@H](O)[C@H]5O)CC[C@]4(C)[C@H]3CC[C@]12C)C(C)C [daucosterol]
inactive: 1 nM 0.22% | 8.33 nM -0.23% | 100 nM 0.27% | 833.33 nM 0.28% | 10000 nM -1.86%

Nc1ccc(F)cc1NC(=O)c1ccc(CNC(=O)/C=C/c2cccnc2)cc1 [chidamide]
inactive: 1 nM 0.62% | 8.33 nM 0.21% | 100 nM -1.13% | 833.33 nM 1.82% | 10000 nM -0.06%

C[C@@]1(O)[C@H](O)[C@@H](CO)O[C@H]1n1ccc(N)nc1=O
inactive: 1 nM 5.4% | 8.33 nM -1.76% | 100 nM -3.15% | 833.33 nM -5.49% | 10000 nM -2.07%

CCCc1nc(C)c2c(=O)nc(-c3cc(S(=O)(=O)N4CCN(CC)CC4)ccc3OCC)[nH]n12 [vardenafil]
inactive: 1 nM -1.45% | 8.33 nM -1.02% | 100 nM 0.46% | 833.33 nM -0.81% | 10000 nM 1.4%
